The nature of assay [1]: NCI Yeast Anticancer Drug Screen. Data for the rad50 strain (AID 155).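 Note: 0% = growth of vehicle-only cultures of the same strain.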 The note with it: S. cerevisiae rad50 strain growth inhibition, active compounds read high; at 50.0 µM unless noted. In a few lines: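 A DNA repair-deficient yeast mutant serves as the test organism; compound-induced growth inhibition is calculated against vehicle-treated cells.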
Assay [2] can be described thus: NCI Yeast Anticancer Drug Screen. Data for the mec2-1 strain (AID 157). As to conditions: S. cerevisiae mec2-1 strain, active compounds read high; at 50.0 µM unless noted. In a few lines:
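Each compound was tested on mec2-1 yeast, a strain altered in DNA damage repair or cell cycle control. Growth inhibition is reported relative to vehicle.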

A short description of assay [3]: NCI Yeast Anticancer Drug Screen. Data for the sgs1 mgt1 strain (AID 161).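 Note: 0% = growth of cultures given vehicle only.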 As to conditions: S. cerevisiae sgs1 mgt1 strain, active compounds read high; at 50.0 µM unless noted. In a few lines: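 Test agents were incubated with a DNA-repair-mutant yeast strain. Growth was then read and compared against vehicle-treated controls.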
Assay [4] is described as follows: NCI Yeast Anticancer Drug Screen. Data for the cln2 rad14 strain (AID 165).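 Note: 0% = growth equal to vehicle treated cultures.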 The note with it: S. cerevisiae cln2 rad14 strain, active compounds read high; at 50.0 µM unless noted. In outline:
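Test compounds were added to cln2 rad14 yeast cultures; inhibition of growth was then determined by comparison with vehicle treatment.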

Assay [5] can be described thus: NCI Yeast Anticancer Drug Screen. Data for the bub3 strain (AID 167). As to conditions: S. cerevisiae bub3 mutant strain, active compounds read high; at 50.0 µM unless noted. In outline: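 Inhibition values come from growth of compound-treated mutant yeast normalised to vehicle-treated controls.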
Assay [6] in a line: NCI Yeast Anticancer Drug Screen. Data for the mlh1 rad18 strain (AID 175). The note with it: S. cerevisiae mlh1 rad18 strain growth inhibition, active compounds read high; at 50.0 µM unless noted. In outline:
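Inhibition values reflect reduced growth of mutant yeast versus vehicle-treated controls following compound exposure; the mutations affect DNA damage repair.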

These results are taken from PubChem BioAssay (NCI).

This is part of a sample that, as a whole, favours compounds with a hit. Of some 79,000 tested, about 15% had one in any assay. Unmarked numbers belong to inactive results. Calls of active or inactive are those of the source. Cut-off read from the data, not from the text of the source: active = growth inhibition above about 70%; inactive = the rest.

Take `O=[N+]([O-])c1cccc(C2=NN(c3ccccc3)C3c4cc(Br)ccc4OCC23)c1` (stereo not given): the growth inhibition in assay [1] is -10.8%; in assay [2] it was -18.4%; in assay [3], -17.6%; in assay [4], 2.45%; in assay [5] it was 10.2%; in assay [6] it was -31.7%.

Regarding `Cc1ccc(C)c(NC(=O)c2cccc(C(=O)Nc3cc(C)ccc3C)c2)c1`, the growth inhibition in assay [1] was -13.1%; in assay [2], 0.45%; in assay [3], -4.3%; in assay [4] it was 8.05%; in assay [5], 7.95%; in assay [6] it was 7%.

In the case of `CC(CCO)CCCO` (stereo not given), the growth inhibition is -22.1% in assay [1]; -11.8% in assay [2]; 7.35% in assay [3]; -13.8% in assay [4]; -26.2% in assay [5]; -26.8% in assay [6].

In the case of `CC(=O)c1ccc(N=CC2CCCCC2=O)cc1` (stereo not given), the growth inhibition in assay [1] is -8.35%; in assay [2], 2.7%; in assay [3] it was 17.1%; in assay [4], -30.1%; in assay [5], -2.9%; in assay [6], -13.9%.

For `CSc1nc(SC)c2cnn(CC3CO3)c2n1` (stereo not given), the growth inhibition in assay [1] was 44.2%; in assay [2], -15.2%; in assay [3] it was 60.8%; in assay [4], 11.1%; in assay [5], -20.1%; in assay [6], 39.5%.

`Nc1c(C(=O)O)ccc(O)c1O`: the growth inhibition in assay [1] was 28.9%; in assay [2] it was 20.5%; in assay [3] it was 32.2%; in assay [4], 7.95%; in assay [5], 0.95%; in assay [6] it was 9.8%.

As for `COC(=O)C(=O)C(C#N)c1ccccc1Cl` (stereo not given), the growth inhibition in assay [1] is 3.45%; in assay [2], -17.2%; in assay [3], 0.35%; in assay [4], 0.5%; in assay [5], -5.75%; in assay [6], 5.15%.

On to `CCOC(=O)CC(=O)Cc1ccccc1`, for which the growth inhibition in assay [1] is -23.3%; in assay [2] it was -16.6%; in assay [3], -6.25%; in assay [4], -43.8%; in assay [5], -13.2%; in assay [6], -19.1%.

As for `O=c1c2ccccc2[nH]c(=S)n1CCc1ccccn1`, the growth inhibition was 2.35% in assay [1]; 6.9% in assay [2]; 64.6% in assay [3]; 8.55% in assay [4]; 14.3% in assay [5]; -7.65% in assay [6].

For `[N-]=[N+]=Nc1cccc(-c2n[nH]c(Cl)cc2=O)c1`, the growth inhibition in assay [1] is -19.9%; in assay [2] it was -11.6%; in assay [3], -38.6%; in assay [4], 3.1%; in assay [5] it was -10.9%; in assay [6], -34%.

As for `C1CCCC(=NN=C2CCCCCCC2)CCC1`, the growth inhibition was 29% in assay [1]; 21.6% in assay [2]; 13.4% in assay [3]; -16.6% in assay [4]; -10.2% in assay [5]; 14.7% in assay [6].

On to `COc1cc(C2c3cc4c(c(OC)c3CC3COC(=O)[C@@H]32)OCO4)cc(OC)c1O` (stereo not given in full), for which the growth inhibition in assay [1] is 85.9% (active); in assay [2] it was 86.2% (active); in assay [3], 80.5% (active); in assay [4], 76.3% (active); in assay [5], 82.8% (active); in assay [6] it was 87.7% (active).

As for `CCCCCCCCC(=O)NCO`, the growth inhibition in assay [1] was -17.8%; in assay [2] it was -10.9%; in assay [3], -21.4%; in assay [4] it was -3.4%; in assay [5], -25.6%; in assay [6], -24.1%.

For the molecule `O=C1c2ccccc2C(=O)N1CN1C(=O)c2ccccc2S1(=O)=O`, the growth inhibition was 24.1% in assay [1]; 15.6% in assay [2]; 29.4% in assay [3]; 24.2% in assay [4]; 19.4% in assay [5]; 34.9% in assay [6].

With `N#C/C(=C\c1ccc2ccccc2c1)C(=O)c1ccccc1`, the growth inhibition in assay [1] was 13.7%; in assay [2], -14.3%; in assay [3], -15.3%; in assay [4], 17.8%; in assay [5] it was -17.7%; in assay [6], -47.7%.

Regarding `CC(=O)Oc1ccc2c(c1)[nH]c1c3ccc(OC(C)=O)cc3oc(=O)c21`, the growth inhibition in assay [1] was -21.4%; in assay [2] it was -26.9%; in assay [3] it was -8.05%; in assay [4] it was 5.8%; in assay [5], -2.85%; in assay [6], -13.7%.

Turning to `CCCC(=O)NC1CCc2cc(OC)c(OC)c(OC)c2-c2ccc(OC)c(=O)cc21` (stereo not given), the growth inhibition in assay [1] is 27.4%; in assay [2] it was -40.5%; in assay [3], 23.1%; in assay [4] it was -0.9%; in assay [5] it was 3.45%; in assay [6], 3.2%.

Consider `CON(C)C(=O)CNC(=O)OCC1c2ccccc2-c2ccccc21`, for which the growth inhibition is 8% in assay [1]; -6.05% in assay [2]; 5.35% in assay [3]; 2.15% in assay [4]; -5% in assay [5]; -29.3% in assay [6].

As to `O=C1C(c2ccccc2)=C(c2ccccc2)C1(Cl)Cl`, the growth inhibition was -5.95% in assay [1]; -6.1% in assay [2]; 44.3% in assay [3]; 37.6% in assay [4]; 17.9% in assay [5]; 88.4% (active) in assay [6].

`COc1ccc(C(=O)C(=O)c2ccccc2Cl)cc1`: the growth inhibition was 11.4% in assay [1]; 14.9% in assay [2]; 9.55% in assay [3]; 13.3% in assay [4]; 17.8% in assay [5]; 10.9% in assay [6].
